These results are taken from patent publication US20100081621, “Crystal structure of the catalytic domain of the viral restriction factor APOBEC3G” (published 2010).

Sequence of APOBEC3G R313E/R320D (Q9HC16 whole entry R313E/R320D, one chain of several): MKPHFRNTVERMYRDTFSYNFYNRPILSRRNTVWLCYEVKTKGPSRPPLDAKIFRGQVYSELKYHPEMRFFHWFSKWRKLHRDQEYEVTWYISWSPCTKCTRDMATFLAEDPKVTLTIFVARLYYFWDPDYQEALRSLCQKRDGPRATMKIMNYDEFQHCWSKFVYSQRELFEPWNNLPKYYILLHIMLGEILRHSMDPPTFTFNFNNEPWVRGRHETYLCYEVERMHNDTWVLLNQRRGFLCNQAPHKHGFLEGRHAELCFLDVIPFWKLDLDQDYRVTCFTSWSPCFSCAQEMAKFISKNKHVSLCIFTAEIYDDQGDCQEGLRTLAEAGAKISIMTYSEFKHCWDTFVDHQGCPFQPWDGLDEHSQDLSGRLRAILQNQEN

The target of this test is APOBEC3G R313E/R320D (Homo sapiens, UniProt Q9HC16 Q9HC16:1-384, R313E,R320D). As to the kind of experiment: FP; 5 mM MgCl2, 37 C. As to conditions: tags: Sf9, pAcG2T; label: internal fluorescein-dT; ssDNA; [15 (fluorescein-dT)]. Here is the method:
Apo3G-DNA binding were monitored by changes in steady state fluorescence depolarization (rotational anisotropy). Reaction mixtures (70 μl), containing an F-labeled DNA ([…]) in buffer (50 mM HEPES, pH 7.3, 1 mM DTT and 5 mM MgCl₂) and varying concentration of 0 to 500 nM Apo3G, were incubated at 37° C. The sequence of the ssDNA is: tta gat gag tgt aa(FdT) gtg ata tat gtg tat. Rotational anisotropy was measured as described previously (Chelico et al., 2006). The fraction of DNA bound to protein was determined as described previously (Bertram et al., 2004).
Take TTAGATGAGTGTAATGTGATATATGTGTAT: the binding signal was 77 % of wt.
